High-throughput results from PubChem.
D1 ag: agonists of human D1 dopamine receptor | P21728 | HEK293 T-REx D1 cells, calcium flux, agonist mode | activation, % at 2 µM | actives 1% (n = 360,000) | AID 504660; further: 0% is about no effect
Target sequence (P21728 whole entry, looked up): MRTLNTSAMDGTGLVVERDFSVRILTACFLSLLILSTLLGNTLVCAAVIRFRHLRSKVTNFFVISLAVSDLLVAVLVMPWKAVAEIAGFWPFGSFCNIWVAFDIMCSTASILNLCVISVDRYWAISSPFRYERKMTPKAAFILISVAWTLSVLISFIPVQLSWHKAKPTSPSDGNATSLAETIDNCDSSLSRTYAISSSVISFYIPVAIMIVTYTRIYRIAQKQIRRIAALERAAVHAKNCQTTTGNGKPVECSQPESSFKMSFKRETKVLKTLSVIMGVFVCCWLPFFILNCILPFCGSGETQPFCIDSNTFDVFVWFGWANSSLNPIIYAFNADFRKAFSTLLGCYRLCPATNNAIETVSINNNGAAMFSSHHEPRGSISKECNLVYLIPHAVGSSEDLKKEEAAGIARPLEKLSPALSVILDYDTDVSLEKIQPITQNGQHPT
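Tetracycline-induced HEK293 TREx D1 cells, force-coupled to calcium signalling, were dye-loaded with a no-wash calcium kit. Compound was pin-added after a 10 s baseline. Fluorescence was read kinetically at 1 cycle/s for 180 s, with calcium rises flagged as agonism.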
TRHR ag: TRH receptor (human) agonism. activation, % at 2 µM. actives 0.18% (n = 360,000). TRHR cells, calcium flux fluo-8, FDSS agonist mode. P34981; further: 0% is about no effect
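TRHR-expressing cells loaded with fluo-8 calcium dye; 23 nL library compound pin-transferred, kinetic FDSS fluorescence (Ex 480/Em 530) recorded about 180 s for agonist-induced calcium release, before a 10 nM TRH EC20 addition for potentiator mode.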
D1 potentiator: human D1 dopamine receptor positive modulation; HEK293 TREx D1 cells, calcium flux, dopamine EC20 potentiation; potentiation, % at 10 µM; actives 0.036% (n = 360,000); in the data active means potentiation above about 30%; further: 0% is about no effect
TRHR enhancer: allosterically enhances the human TRH receptor | P34981 | TRHR cells, fluo-8 calcium fluorescence, EC20 TRH enhancement | enhancement, % at 2 µM | actives 0.66% (n = 360,000); in the data active means enhancement above about 30%; further: 0% is about no effect
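Enhancer read-out: after compound pinning and an initial kinetic agonist-mode read, an EC20 of TRH (10 nM final) was injected and fluo-8 calcium signal (Ex 480/Em 530) followed at 1 s/cycle for 100 cycles in TRHR-expressing cells.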
D1 antag: blocks dopamine activation of the human D1 receptor; P21728; HEK293 TREx D1 cells, calcium flux, dopamine EC80; stronger effect = lower value; activity change, negative = inhibition, % at 10 µM; actives 3.2% (n = 360,000); in the data active means activity change below about -30%; further: on the % scale 0 is the no-effect control and ±100 the full control effect
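Antagonism measured as reduced calcium response to an EC80 dopamine addition following 180 s compound pre-read; cells were inducible HEK293 Trex D1 plated overnight at 30 C, read kinetically at 1 cycle/sec.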
* marks the source's active call; other numbers are inactive results; nt = not tested or not shown; ! = not active in a repeat. Hits are enriched below; roughly 4.7% of the tested compounds scored in any of these assays. Unless noted, no stated cut-off is given here; in the data, active means activation above about 30%; inactive means the rest.

SMILES | D1 ag | TRHR ag | D1 potentiator | TRHR enhancer | D1 antag
CCC(Sc1ncccc1C(=O)Oc1ccccc1Cl)C(=O)Nc1ccccc1OC (configuration not stated) | -0.3 | 0.6 | 2.9 | -1.3 | 3.0
O=C(NCCCc1nc2ccccc2n1Cc1cccc(Cl)c1)c1ccco1 | 1.8 | 1.1 | -1.4 | -6.6 | 17.4
Cc1cc(O)ccc1C1(c2ccc(O)cc2C)OC(=O)c2ccccc21 | 8.9 | 0.4 | 0.1 | 5.8 | 4.8
COc1ccccc1NC(=O)NCCCN1CCN(c2cccc(Cl)c2)CC1 | 10.2 | 0.3 | -5.2 | 4.9 | -69.4*
Cc1cc2c(C)nc(-c3ccccc3)nc2o1 | -0.4 | 0.0 | -6.4 | 0.1 | -50.0*
COc1ccc(OC)c(S(=O)(=O)NC2CCN(Cc3ccccc3)CC2)c1 | 2.6 | 0.3 | 8.3 | -3.4 | -2.5
O=C(NNS(=O)(=O)c1ccccc1)Nc1ccc(F)cc1 | 1.0 | -0.1 | -7.1 | -8.7 | -36.1*
CC(C)CCn1c(-c2nonc2N)nc2ccccc21 | 1.9 | 0.5 | -5.0 | 3.9 | -33.2*
CN1C2CCC1/C(=C/c1cccn1C)C(=O)/C2=C\c1cccn1C | 187.3* | -0.9 | -3.8 | 20.6 | -6.1
COc1ccc(OCc2cccc(C(=O)Nc3ccc(CN4CCCCC4)cc3)c2)cc1 | 47.5* | 2.6 | -11.1 | -1.7 | -20.3
Cc1ccc(NC(=O)c2nnn(CC(=O)Nc3ccc(C)c(Cl)c3)c2N)c(C)c1 | 4.6 | 0.7 | -4.2 | 5.8 | -21.8
N#C/C(=N\Nc1ccc(Cl)c(Cl)c1)C(=O)C1CC1 | 23.0 | 0.2 | -4.8 | -3.0 | -44.3*
O=C(NNS(=O)(=O)c1ccccc1)c1ccc(F)cc1 | 2.3 | -0.2 | -9.0 | 4.7 | 2.3
CC(C)c1ccc(N2C(=O)CSC23C(=O)N(C)c2ccccc23)cc1 (configuration not stated) | 2.0 | -0.2 | -2.0 | 1.8 | 0.1
CCCCCOC(=O)C1=C(C)NC(=O)NC1c1ccc(N(C)C)cc1 (configuration not stated) | 2.5 | -0.4 | 0.2 | 0.7 | 28.6
CCc1ccc(N2CCN(CCNC(=O)Nc3ccc(OC)cc3)CC2)cc1 | 1.8 | 0.4 | 16.3 | 5.4 | 3.3
O=P(O)(CCc1ccccn1)CN1CCCCC1 | 0.6 | -0.3 | -3.9 | -8.9 | -31.9*
COc1cc(C(C)=O)ccc1OCC(O)CN1CCN(c2ccc(C)cc2C)CC1 (configuration not stated) | 3.1 | 0.1 | -1.2 | 3.6 | -38.7*
CCOc1ccccc1OCCN1CCC(Cc2ccccc2)CC1 | 27.6 | -0.6 | -15.8 | -1.2 | -22.3
CCc1ccc(C2c3c(-c4ccccc4O)n[nH]c3C(=O)N2Cc2cccnc2)cc1 (configuration not stated) | 0.3 | -0.9 | 5.0 | -0.6 | 10.5
CCOc1ccc(NC(=O)NC23CC4CC(CC(C4)C2)C3)cc1 | 13.0 | 0.6 | -5.5 | 9.1 | -31.4*
CCOC(=O)c1ccc(NC(=O)NCc2ccccc2)cc1 | 6.6 | -0.2 | -5.8 | -9.9 | -9.1
Cc1ccccc1CN1C(=O)c2ccccc2S(=O)c2ccc(C(=O)NCc3ccco3)cc21 (configuration not stated) | 3.4 | 0.2 | -1.4 | -2.1 | -18.2
Cc1ccc(CN(C)C(=O)c2cc(Br)c(Br)s2)o1 | 1.1 | -0.3 | -5.7 | 25.4 | -35.1*
Nc1nc(NCCO)nc(N2CCCCCC2)c1[N+](=O)[O-] | 3.4 | 0.4 | 0.9 | 4.3 | -1.0
SMILES | D1 ag | TRHR ag | D1 potentiator | TRHR enhancer | D1 antag
CCOc1ccc(-c2nc(CSCC(=O)NCc3ccco3)c(C)o2)cc1 | 4.2 | -0.4 | -5.8 | -3.9 | -37.3*
Cn1/c(=N/N=C/c2ccc([N+](=O)[O-])cc2)sc2ccccc21 | 30.4* | -0.6 | 3.2 | -1.5 | 3.2
N=c1n(CCN2CCCCC2)c2ccccc2n1CC(O)c1ccc(Cl)c(Cl)c1 (configuration not stated) | 65.0* | -0.7 | -2.6 | 1.6 | 14.7
CC(=O)c1ccc(NC(=O)C2=CC(c3ccc(C)cc3)=NS(=O)(=O)N2C)cc1 | 0.6 | 0.2 | -1.3 | -2.0 | -45.6*
COC(=O)c1ccc(N2CCOCC2)c(NC(=O)c2ccc3c(c2)OCO3)c1 | 0.9 | -0.3 | -5.3 | 1.1 | -12.2
COc1cccc(C(=O)C2CCCN(Cc3cccn3-c3ccccn3)C2)c1 (configuration not stated) | 26.4 | 0.3 | -6.5 | -0.8 | -32.4*
CC(Sc1ncnc2sc(-c3ccccc3)cc12)C(=O)N1CCNC1=O (configuration not stated) | 12.9 | -0.3 | -1.1 | 0.0 | -40.7*
Cc1ccc(C(=O)Nc2c(C(=O)NCc3ccc(Cl)cc3)sc3nc(C)cc(C)c23)cc1 | 0.0 | 0.2 | -4.3 | 0.3 | 14.1
CCOC(=O)c1c(NC(=O)c2ccc(Br)cc2)sc2c1CCCC2 | 0.2 | 0.5 | -5.5 | 0.1 | 9.5
O=C(NCCc1ccccc1)c1ccc(Cl)c([N+](=O)[O-])c1 | 1.6 | 1.3 | -2.5 | -3.1 | -36.4*
N#Cc1cc2ccccc2nc1SCC(=O)Nc1ccc(S(=O)(=O)N2CCCC2)cc1 | 40.7* | 9.0 | 5.4 | -2.0 | -4.7
CCCCCN(C(=O)COC(=O)c1ccc(Br)o1)c1c(N)n(CCCC)c(=O)[nH]c1=O | 2.6 | -1.2 | -1.3 | 19.4 | 6.6
Nc1ccc2nc(SCC(=O)Nc3ccc(N4CCOCC4)c(Cl)c3)sc2c1 | 17.5 | -1.5 | -4.0 | 5.0 | -33.8*
Cc1ccc2[nH]c(=O)c3cc(C(=O)N(C)c4ccc(Br)cc4)sc3c2c1 | 3.0 | 0.3 | 1.9 | -1.4 | 24.3
CCN1CCN(c2ccc(S(=O)(=O)N3CCCCC3)cc2NC(=O)/C=C/c2cc(OC)ccc2OC)CC1 | 4.3 | 0.6 | -9.6 | 30.0* | 2.2
CCc1ccc(NC(=O)c2cc(=O)c3ccc(C)c(C)c3o2)cc1 | 2.6 | 0.3 | 0.1 | 9.3 | -6.0
O=C(Nc1ccc(Oc2cccc(C(F)(F)F)c2)nc1)c1ccco1 | 12.3 | 1.8 | -1.1 | -3.8 | -40.6*
CN(CC(=O)NCc1ccc(F)cc1)CC(=O)Nc1ccc(Cl)c(C(F)(F)F)c1 | 24.1 | 1.2 | 1.5 | 1.6 | -33.4*
COc1ccccc1CNC(=O)C1CCN(C2=NS(=O)(=O)C(c3ccc(C)c(C)c3)=C2C)CC1 | 7.2 | -0.4 | -8.3 | -8.0 | 1.8
Cc1[nH]c2ccccc2c1SCC(=O)N1CCCCC1 | 2.0 | 0.0 | -4.5 | 0.5 | -17.5
C/C(=N/n1cnnc1)c1cccnc1 | 1.9 | 0.5 | -0.6 | 1.8 | -5.5
CCOc1ccc(N(C)S(=O)(=O)c2ccc3[nH]cc(C(=O)NCC(OC)OC)c(=O)c3c2)cc1 | 3.2 | -0.1 | -6.0 | 3.1 | -0.3
Cc1ccc(S(=O)(=O)c2c(O)cc(C)c(NS(=O)(=O)c3ccc(Cl)cc3)c2C)cc1 | 0.2 | -1.9 | 0.2 | 5.4 | -3.1
